Compound activity from PubChem.
PL biosyn Enam: phospholipid synthesis inhibitors, CHO cells, primary screen, ZR-82 cells, Enamine library, screen 3 | ZR-82 CHO cells, pyrene fatty acid UV survival, CellTiter Blue; peroxisome-deficient CHO-K1 mutant line; plus DGAT-1, DGAT-2 and ACAT inhibitors | calls only at 10 µM | 0.4% of 20,000 active | AID 1347385, 2020;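 active = cell survival signal 2 SD away from solvent-only control wells, confirmed on one or two retests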;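 also: 3 h compound exposure then viability read about one day after UV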
Starred values were filed as active, the others as inactive; i = inactive; + = active, no number. The full list was thinned out, with hits kept by preference.

SMILES | PL biosyn Enam
C=CCN1C(=O)/C(=N\N=C\c2c[nH]c3ccccc23)c2ccccc21 | +
O=c1[nH]c(CN2CCCCCCC2)nc2sc3c(c12)CCCC3 | i
O=S(=O)(NC(=S)NC1CCCCC1)c1cccs1 | i
CC(NC(=O)CN1CCCCC1)C1CC2CCC1C2 (stereo unspecified) | i
CC(C)CCNC(=S)NNC(=O)C1CCCO1 (stereo unspecified) | i
FC(F)Sc1nc(-c2ccccc2)c(-c2ccccc2)n1C(F)F | i
Oc1c(Br)cc(Br)cc1/C=N/Nc1ccc(F)cc1F | i
c1nc(NCC2CCCCC2)c2c3c(sc2n1)CCC3 | i
Cn1c(N)c(C(=O)Cn2cc(C(F)(F)F)cc(Cl)c2=O)c(=O)n(C)c1=O | i
COc1ccc(/C=C2\CCCC[n+]3c(-c4ccc(F)cc4)csc32)c(OC)c1 | i
O=[N+]([O-])c1cc2c(cc1/C=N/Nc1ncc(Cl)cc1Cl)OCO2 | i
Oc1ccc2ccccc2c1N=Nc1ncn[nH]1 | i
S=C(NCc1ccccc1)NNC(=S)NC1CC2CCC1C2 (stereo unspecified) | i
Cc1[nH]c2ccccc2c1N=Nc1ccc2c(c1)OCO2 | +
CCSc1nnc(SCC(=O)NC23CC4CC(CC(C4)C2)C3)s1 | i
Nc1nc(=O)c2cccnc2s1 | i
O=C(NNc1ccnc2cc(Cl)ccc12)c1ccc(=O)[nH]n1 | i
CN(C)c1ccc(N=Cc2sc3ccccc3c2Cl)cc1 | i
Cc1nc(N)sc1C | i
Cc1[nH]c2ccccc2c1N=Nc1c(C)n(C)n(-c2ccccc2)c1=O | i
Oc1[nH]c2ccc(Br)cc2c1N=Nc1ccccn1 | i
CCOC(=O)c1c(C)[nH]c(N=Nc2ccc3c(c2)OCO3)c1C | +
C=CC(=O)NC(=O)NC12CC3CC(CC(C3)C1)C2 | i
Nc1nc(-c2ccccc2)c(N=Nc2ccc3c(c2)OCCO3)s1 | +
COc1cc(-c2n[nH]c(=S)o2)cc(OC)c1OC | i
SMILES | PL biosyn Enam
CCN(CC)P(/C=C1/N(C)c2ccccc2C1(C)C)(=Nc1ccc(C)cc1C)c1ccccc1 (stereo unspecified) | +
Cc1nn(-c2ccccc2)c(N)c1N=Nc1ccc([N+](=O)[O-])c(C(F)(F)F)c1 | +
C=CCNC(=S)Nc1ccccn1 | i
CC(C)(C)c1ccc(CN2c3cccc4cccc(c34)S2(=O)=O)cc1 | i
CC(NS(=O)(=O)c1ccc(F)c(F)c1)C12CC3CC(CC(C3)C1)C2 (stereo unspecified) | i
S=C(N/N=C/c1cccs1)NC1CCCCC1 | +
Cc1[nH]c2ccccc2c1N=Nc1cccnc1 | i
O=C1NC2(Oc3ccccc31)C(=O)Nc1ccccc12 (stereo unspecified) | i
CCCCN(CCCC)[P+](Nc1n[nH]c(=O)[nH]c1=O)(N(CCCC)CCCC)N(CCCC)CCCC | +
C(=C(c1nc2ccccc2s1)c1nc2ccccc2s1)c1cccs1 | i
O=C(CSc1nnc(-c2ccc3c(c2)OCO3)o1)CSc1nnc(-c2ccc3c(c2)OCO3)o1 | i
c1ccc(-n2nc(SCc3nc4ccccc4o3)nc2C2CC2)cc1 | i
S=C(NCC1CCCO1)Nc1ccc(Sc2ccc(Br)cc2)cc1 (stereo unspecified) | i
CN(C)c1ccc(N=Nc2ccc(SC(F)(F)F)cc2[N+](=O)[O-])cc1 | i
Cc1cc(C(C)(C)C)cc(C)c1CSc1nc(=S)c2ccccc2[nH]1 | i
CCOC(=O)c1c(NC(=O)COC(=O)C2(C)CC2(Cl)Cl)sc2c1CCC(C)C2 (stereo unspecified) | i
C=C(C)CN(CC)C(=O)Cn1nc(C)c(S(=O)(=O)N(C)C)c1C | i
CC(=O)NC1C(OC2CC(C)CCC2C(C)C)OC(COC(C)=O)C(OC(C)=O)C1OC(C)=O (stereo unspecified) | i
C(=C\c1ccccc1)/C=N/Nc1ncnc2ccccc12 | i
O=[N+]([O-])c1ccc(N=Nc2ccc(N(CCO)CC(F)(F)C(F)F)cc2)c(Cl)c1 | +
O=S(=O)(c1cc(Br)ccc1Br)N1CCN(c2ncccn2)CC1 | i
CC(C)n1c(=S)[nH]c2sc3c(c2c1=O)CCC3 | i
O=C1Nc2c(Cl)cc(Cl)cc2/C1=N\N=C\c1ccc2c(c1)OCO2 | i
Fc1ccc(NC(=S)NC2CCC(NC(=S)Nc3ccc(F)cc3)CC2)cc1 (stereo unspecified) | i
Nc1ccc(F)cc1S(=O)(=O)Nc1ccc(Br)cc1 | i
SMILES | PL biosyn Enam
S=C(NNc1ccnc2cc(Cl)ccc12)NC1CCCCC1 | i
Cc1[nH]c2ccccc2c1N=Nc1ccc(SC(F)F)cc1 | +
Clc1ccc(-c2nnc(CSc3nnc(-c4ccc5c(c4)OCO5)o3)o2)cc1 | i
O=C(c1cc2c(=O)n3ccccc3nc2s1)N1CCC2(CC1)OCCO2 | i
CN=c1scc(-c2ccc(OC(F)F)cc2)n1/N=C(\C)c1ccc(O)cc1O | +
Cc1cccn2c(=O)c(/C=C3\SC(=S)N(CCCCCC(=O)O)C3=O)c(NCCCn3ccnc3)nc12 | i
COc1ccc(-c2n[nH]c(=S)o2)c(OC)c1 | i
CCN(CC)S(=O)(=O)c1ccc(N=Nc2sc(N)nc2C)cc1 | i
NC(=O)N/N=C1\CCS(=O)(=O)c2ccc(F)cc21 | i
CC(Nc1cc(N2CCNCC2)ccc1[N+](=O)[O-])C12CC3CC(CC(C3)C1)C2 (stereo unspecified) | +
Fc1ccc(CCNC(=S)NC2CC2)cc1 | i
Cc1nc(N)sc1N=Nc1cccc2ccccc12 | +
CN=c1scc(-c2ccccc2)n1/N=C/c1c[nH]c2ccccc12 | i
